Compounds with a hit are over-represented: about 21% of the library has one in this group of screens.
HCV inhibitor – HCV inhibition; Potency, µM (top dose mostly 41.8 µM), without a hit: at the top dose activity change, negative = inhibition, actives largely listed as inhibitors; Huh7.5.1 HCVcc-Cre infection, luciferase reporter, 44 h; AID 651820; 3.4% of 340,000 active; further: potency means the concentration at half of the fitted maximal effect; on the % scale 0 is the no-effect control and ±100 the full control effect
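Luciferase read-out (15 sec integration) after a 15 min room-temperature substrate step quantifies HCVcc-Cre infection. Cells, 1,000 per well, had compound added 4 h post-plating, then virus at ~0.5 moi, and were cultured 44 h.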
Pf growth 96h – P. falciparum growth inhibition at 96 hour, primary screen for plastid delayed-death inhibitors; P. falciparum luciferase reporter growth, 96 h; Potency, µM (top dose mostly 28.7 µM), for inactives: at the highest dose activity change, negative = inhibition, most hits filed as inhibitors; 6.9% of 320,000 active; further: potency means the concentration at half of the fitted maximal effect; on the % scale 0 is the no-effect control and ±100 the full control effect
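Erythrocytes infected with luciferase-expressing P. falciparum were dispensed at 2% hematocrit and 0.05% parasitemia (final), then incubated with compounds 96 hours at 37 C in 5% CO2. Luminescence after detection reagent addition reported growth.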
Pf growth 48h – inhibits P. falciparum growth in the first generation, 48 h; P. falciparum luciferase growth in erythrocytes, 48 h; Potency, µM (highest dose often 28.7 µM), without a hit: at the highest dose activity change, negative = inhibition, hits mostly inhibitors; 5.9% of 310,000 active; further: potency means the concentration at half of the fitted maximal effect; on the % scale 0 is the no-effect control and ±100 the full control effect
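Parasite viability was followed by luminescence of a genomically integrated firefly luciferase. Cultures held 0.1% parasitemia at 2% hematocrit (final), incubated under 5% CO2 at 37 C.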
Cycloheximide cs – counter-screen for Shiga toxin inhibitors: cycloheximide protein synthesis inhibition | max response, % | AID 2314 | cell reporter, cycloheximide protein synthesis inhibition counterscreen | 12% of 300,000 active; in the data active means max response mostly above about 13%, no sharp cut-off; inactive means mostly below about 14%; further: read at 38.3 µM for the half of the compounds with a filed dose; 0% is about no effect
Shiga inhibitor – blocks Shiga toxin action in Vero cells | Vero cells, Shiga toxin protein synthesis inhibition reporter | 9.2% of 290,000 active | inhibition, % at 38.7 µM; in the data active means inhibition mostly above about 28%, no sharp cut-off; inactive means mostly below about 43%; further: 0% is about no effect
HCMV inh – human cytomegalovirus inhibition | HFF cells, HCMV-luciferase reporter, 72 h; hits give low values | activity change, negative = inhibition, % at 57.5 µM | 4.5% of 410,000 active | AID 1259415; in the data active means activity change below about -60%; inconclusive means no clear call, values can overlap the other calls; inactive means above about -39%; further: on the % scale 0 is the no-effect control and ±100 the full control effect
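Two-dose cell screen: HFF monolayers treated with compounds and infected with luciferase-expressing HCMV at 1 PFU/cell, 72 h at 37C, then lysed for luciferase measurement.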
The depositor's hits bear a star; u = inconclusive; x = no result given; ! = not confirmed by another sample; [ ] = another dose, or the depositor's remark. Unless noted, the call rests on the fitted dose curve; in most records, active means well fitted inhibition curve with a large enough effect; inconclusive means small, poorly fitted or top-dose-only effect, or another doubt; inactive means no such curve, though single readings can be large or run the other way.

SMILES	HCV inhibitor	Pf growth 96h	Pf growth 48h	Cycloheximide cs	Shiga inhibitor	HCMV inh
CC(C)=CCC/C(C)=C/CC/C(C)=C/COc1ccc2ccc(=O)oc2c1	u	x	x	x	x	5
O=C(CSc1nn(-c2ccccc2)c(=S)s1)Nn1cnnc1	19%	11%	20%	-4	15	-11
COc1ccc(OCCSc2ncn[nH]2)cc1	14%	40%	71%	17	30	12
COc1cccc(C(=O)Nc2ccccc2)c1	-8%	x	102%	35*	64*	79
COc1cc(OC)c2c(C)cc(=O)oc2c1C(CCN1CCCC(C)C1)c1ccc(N(C)C)cc1 (configuration not stated)	x	x	x	-5	5	x
CCOc1ccc(OCCN2CCCCC2)cc1	-8%	u	21%	7	23	-2
COc1ccc(C)cc1S(=O)(=O)N1CC(C)OC(C)C1 (configuration not stated)	14%	12µM*	34%	38*	63	-16
Cc1ccc2nc(C)cc(C(=O)N3CCCC(N4CCN(c5ccccc5C)CC4)C3)c2c1 (configuration not stated)	u	1%	12µM*	8	-8	-14
O=C(NCCCOc1cccc(CN2CCCCC2)c1)c1ccc(Cl)c(Cl)c1	u	2.3µM*	u	-4	-6	-31
Cc1nc(S/C(=C/c2ccc(-c3ccc(Cl)cc3)o2)C(=O)O)n[nH]1	17%	u	x	-1	-13	20
O=[N+]([O-])/C=C/c1cn(Cc2ccccc2)c2ccccc12	-6%	0%	u	-10	-17	-104*
COc1cccc(C(=O)N2CCCC(Nc3ccc(C)c(C)c3)C2)c1 (configuration not stated)	-8%	u	-3%	0	2	4
NNc1nc(-c2ccccc2)cc(-c2ccccc2O)n1	u	u	u	0	7	13
O=C(CSc1nc(-c2ccccc2)no1)N1CCCCC1	x	x	x	x	x	7
CCCCCCN=C1CC(C)(C)CC(=O)/C1=C(/O)CCC	u	6.6µM*	u	0	-8	-27
CCOc1ccc(OCC)c(NC(=O)c2ccc(CNc3c(N4CCCC4)c(=O)c3=O)cc2)c1	13%	u	12µM*	-5	-11	-36
C[C@@]12C(=O)N(Cc3ccc(F)cc3)CC(=O)N1[C@H]1c3cc(Cl)ccc3OC[C@@H]1[C@@H]2c1ccccc1	u	x	x	x	x	26
O=S(=O)(NCC(c1cccnc1)N1CCc2ccccc2C1)c1ccccc1 (configuration not stated)	2%	50%	-12%	-2	-4	13
O=C(CNC(=O)c1ccc(Br)cc1)N/N=C/c1ccc[nH]1	2.5µM*	9%	30%	-2	6	7
CC(C)C(=O)N1CCN(c2nc(-c3ccccc3)c3c(c2C#N)CCCC3)CC1	6.3µM*	8.3µM*	x	-5	-8	u
CC1CCCCN1C(=O)c1cc(-c2ccc(Cl)c(Cl)c2)on1 (configuration not stated)	-21%	-3%	192%	29*	76	60
O=C(O)c1ccc(S(=O)(=O)N[C@H](Cc2ccc([N+](=O)[O-])cc2)C(=O)O)cc1	x	8%	2%	3	-2	x
CC(C)NC(=S)N(C)C1(c2ccccc2Cl)CCCCC1=O (configuration not stated)	17%	0%	3%	-3	-13	u
c1ccc(CSc2nnc(NC3=NCCCCC3)s2)cc1	-20%	56%	47%	44*	102*	32
CNC(=O)COC(=O)c1ccccc1NC(=O)c1ccco1	-10%	3%	-2%	1	19	-101*
SMILES	HCV inhibitor	Pf growth 96h	Pf growth 48h	Cycloheximide cs	Shiga inhibitor	HCMV inh
Fc1ccccc1NC(=S)N1CCC(c2ccccc2)C1 (configuration not stated)	-28%	8%	50%	62*	164*	-18
N#Cc1ccc(C23CC4CC(CC(C4)C2)C3)[nH]c1=O	19%	3.7µM*	u	12	18	22
COc1ccc2c(c1)CCC/C2=N\Nc1nc(C(=O)NN)cs1	-22%	u	10µM*	46*	76*	27
Cn1c(N)c(C(=O)COC(=O)c2ccc(F)cc2Cl)c(=O)n(C)c1=O	u	x	x	x	x	-18
O=C(Nc1nc(=O)c2ccccc2s1)c1ccccc1	12%	-1%[5.75 µM]	16%	46*	95*	33
COc1cccc(C(=O)Nc2ccc3ccccc3c2)c1	u	-68%	305%	40*	x	13
CCN1CCc2c(sc(NC(=O)c3ccc(S(=O)(=O)N4CCOCC4)cc3)c2C(=O)OC)C1	u	x	u	-5	29	15
O=C(NC(=S)Nc1cccc(O)c1)C12CC3CC(CC(C3)C1)C2	x	x	x	x	x	254
CCOC(=O)c1cnc(NCc2ccc(Cl)cc2)c2ccccc12	x	x	x	x	x	35
N#Cc1nc(-c2ccco2)oc1NCc1ccccc1Cl	u	0%	-14%	12*	44	-3
CCCC(=N)C1=C(O)CC(CC(C)SCC)CC1=O (configuration not stated)	16%	19%	-6%	8	7	20
Cc1cn(CC(=O)NCc2ccccc2)c(=O)[nH]c1=O	7%	x	x	x	x	-2
COC(=O)C1=C(C)N(c2ccc(OC)cc2)C(C)=C(C(=O)OC)C1c1ccc(OC)cc1	-22%	u	u	3	28	25
Cc1cccc(NC(=O)CNC(=O)c2ccc3nc[nH]c3c2)c1C	12%	35%	7%	x	x	-1
O=C(c1ccco1)n1nc(-c2ccco2)nc1SCc1ccccc1	17%	-18%	x	19*	43	-10
COc1ccc(CC(=O)OCC(=O)Nc2ccc(N3CCOCC3)cc2)cc1	8%	u	u	-2	10	-17
O=C(NCC(=O)N1CCN(c2ccccc2)CC1)c1ccccc1	-4%	38%	63%	11*	53*	x
CCOc1ccc(-c2cc(C(=O)N3CCN(c4ccccn4)CC3)c3ccccc3n2)cc1	7.1µM*!	x	-44%	35*	54*	38
CCCCNC(=O)Nc1ccc(Br)cn1	u	43%	47%	36*	31*	-11
COc1ccc(S(=O)(=O)N2CCCCC2)cc1NC(=O)C1CC1C (configuration not stated)	-13%	-17%	6%	x	x	u
S=C(Nc1ccc(Cl)cc1)Nc1cccc2cnccc12	u	12µM*	u	18	19	-98*

Assay outcomes from PubChem.
